Reference: PubChem BioAssay (Tox21)
Values without a mark were called inactive. Calls come from the whole dose curve; as a rule, active = well fitted inhibition curve with a large enough effect in the repeat runs (not every such curve was filed as active); inconclusive = weak or mixed curves; inactive = flat fitted curve, though single readings scatter.

What follows are compounds tested against Thyrotropin-releasing hormone receptor (Homo sapiens) (UniProt P34981) (assay: qHTS assay to identify small molecule antagonists of the thyrotropin-releasing hormone receptor (TRHR) signaling pathway (AID 1346877)). Details: TRHR-HEK293, TRH-induced calcium fluorescence, antagonist mode; series mostly up to 51.3 µM; activity, negative = inhibition: at the top concentration.
Sequence of Thyrotropin-releasing hormone receptor (Homo sapiens) (P34981 whole entry, looked up): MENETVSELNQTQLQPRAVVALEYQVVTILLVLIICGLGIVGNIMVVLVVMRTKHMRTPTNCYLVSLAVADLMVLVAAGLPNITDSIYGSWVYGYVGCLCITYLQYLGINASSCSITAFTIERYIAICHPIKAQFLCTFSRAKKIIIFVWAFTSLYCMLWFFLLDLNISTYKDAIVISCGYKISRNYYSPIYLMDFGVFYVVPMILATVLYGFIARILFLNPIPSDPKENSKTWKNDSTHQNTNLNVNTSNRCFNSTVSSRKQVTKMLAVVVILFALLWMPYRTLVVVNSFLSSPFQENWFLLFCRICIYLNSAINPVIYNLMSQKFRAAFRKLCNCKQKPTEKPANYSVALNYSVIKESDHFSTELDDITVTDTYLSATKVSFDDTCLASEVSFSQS
From the text: National Center for Advancing Translational Sciences [NCATS]
NIH Chemical Genomics Center [NCGC]
U.S. Environmental Protection Agency [EPA]
National Institutes of Environmental Health Sciences [NIEHS]
National Toxicology Program [NTP]
U.S. Food and Drug Administration [FDA]
Thyrotropin-releasing hormone (TRH) receptor (TRHR) is a G-protein-coupled receptor which binds the tripeptide thyrotropin releasing hormone. TRHR is found in the brain and, when bound by TRH, acts (through phospholipase C) to increase intracellular inositol trisphosphate. It plays a crucial role in the anterior pituitary where it controls the synthesis and secretion of thyroid stimulating hormone and prolactin. The TRHR-Hek293 assay is a cell-based assay, and it has the potential to screen G protein-coupled receptors. A compound/drug can either activate (agonist) or suppress (antagonist) GPCRs that can be monitored by levels of intracellular calcium. In this assay, the Tox21 10K compound library was screened to identify potential TRHR antagonists.
Tox21 Assay Protocol Summary:
The TRHR-Hek293 cells were dispensed at 1500cells/4uL/well in 1536-well black-clear bottom plates using a Multidrop dispenser. After the assay plates were incubated at a 37 C/5% CO2 incubator for 18 hours, 4 uL of Dye-Loading Solution was added to each well. The plates were incubated at 37 C for 2 hours. For agonist mode, 23 nL of compounds dissolved in DMSO, positive controls or DMSO only was transferred to the assay plate by a pin tool. The fluorescence intensity in the plates was measured using FDSS 7000EX kinetic plate reader for 3 min at 1 sec intervals. For antagonist mode, 23 nL of compounds dissolved in DMSO, positive controls or DMSO only was transferred to the assay plate by a pin tool. After 5 min incubation at room temperature, 1 uL of TRH was added on the top of the cell/compound mixtures to achieve a final agonist concentration of 1 nM. The fluorescence intensity in the plates was measured using FDSS 7000EX kinetic plate reader for 3 min at 1 sec intervals. Each test compound was measured at 15 concentrations and in triplicates.
% is set by controls: 0 for no effect and ±100 for the full control effect.

**Q.** How did the activity, negative = inhibition turn out when `O=C(O)C[C@H](O)C[C@H](O)/C=C/c1c(C2CC2)nc2ccccc2c1-c1ccc(F)cc1` was run?
**A.** Its activity, negative = inhibition is 1.91% [at 10.5 µM].

**Q.** For `CCOC(=O)C1=NN(c2ccc(Cl)cc2Cl)C(C)(C(=O)OCC)C1` (stereo not given), which “activity, negative = inhibition” value is on record?
**A.** The value was -14.7%.

**Q.** How did the “activity, negative = inhibition” value turn out when `CC(C)(C)c1cc(CCC(=O)OCCSCCOC(=O)CCc2cc(C(C)(C)C)c(O)c(C(C)(C)C)c2)cc(C(C)(C)C)c1O` was run?
**A.** The value was -0.564% [at 23.6 µM].

**Q.** For `Nc1ccc2c(S(=O)(=O)O)cccc2c1S(=O)(=O)O`, which “activity, negative = inhibition” value is on record?
**A.** The value was 1.29% [at 23.6 µM].

**Q.** How did the “activity, negative = inhibition” value turn out when `Cc1c(Cl)c(=O)oc2cc(O)ccc12` was run?
**A.** The value was 0.663%.

**Q.** How did the “activity, negative = inhibition” value turn out when `CC/C=C\C/C=C\C/C=C\CCCCCCCC(=O)OC` was run?
**A.** The value was -13.4%.

**Q.** For `O=C1CCCCCCCCCCCCCC1`, which “activity, negative = inhibition” value is on record?
**A.** The value was -0.505%.

**Q.** How did the “activity, negative = inhibition” value turn out when `Oc1ccc2c(c1)CCC2` was run?
**A.** The value was 2.79%.

**Q.** How did the “activity, negative = inhibition” value turn out when `CC/C=C(\C)C=O` was run?
**A.** The value was 6.04%.

**Q.** With `CC1(C)[C@H](C(=O)OCc2cccc(Oc3ccccc3)c2)[C@@H]1C=C(Cl)Cl` as the compound, how does the “activity, negative = inhibition” value read?
**A.** Its value is 1.24%.

**Q.** Which “activity, negative = inhibition” value does the source give for `CO[Si](OC)(c1ccccc1)c1ccccc1` here?
**A.** Its value is -13.2%.

**Q.** How did the “activity, negative = inhibition” value turn out when `CN[C@H]1CC[C@@H](c2ccc(Cl)c(Cl)c2)c2ccc(S(N)(=O)=O)cc21` was run?
**A.** The value was -17.2%.

**Q.** Which “activity, negative = inhibition” value does the source give for `Nc1cc([N+](=O)[O-])cc(Cl)c1O` here?
**A.** The value was 0.259%.

**Q.** For `Nc1ccc(Cl)c([N+](=O)[O-])c1`, which “activity, negative = inhibition” value is on record?
**A.** Its value is 0.384%.

**Q.** For `CCOc1ccc([N+](=O)[O-])cc1`, which “activity, negative = inhibition” value is on record?
**A.** Its value is -18.3%.

**Q.** For `CCN(CC)c1ccc(C=O)cc1`, which “activity, negative = inhibition” value is on record?
**A.** The value was -3.89%.

**Q.** How did the activity, negative = inhibition turn out when `O=C(O)CN(CCCN(CC(=O)O)CC(=O)O)CC(=O)O` was run?
**A.** Its activity, negative = inhibition is -1.06% [at 10.5 µM].

**Q.** How did the “activity, negative = inhibition” value turn out when `O=C(Nc1ccccc1)c1cc(Cl)ccc1O` was run?
**A.** Its value is -6.77%.

**Q.** `CCCCNc1ccc(NCCCC)c2c1C(=O)c1ccccc1C2=O` was tested. Which activity, negative = inhibition did it give?
**A.** Its activity, negative = inhibition is 0.3% [at 10.5 µM].

**Q.** How did the “activity, negative = inhibition” value turn out when `C[C@H]1O[C@@H](O[C@H]2CC[C@@]3(C)[C@H](CC[C@@H]4[C@@H]3C[C@@H](O)[C@]3(C)[C@@H](C5=CC(=O)OC5)CC[C@]43O)C2)C[C@H](O)[C@@H]1O[C@H]1C[C@H](O)[C@H](O[C@H]2C[C@H](O)[C@H](O[C@@H]3O[C@H](CO)[C@@H](O)[C@H](O)[C@H]3O)[C@@H](C)O2)[C@@H](C)O1` was run?
**A.** The value was -1.57% [at 23.6 µM].

**Q.** How did the “activity, negative = inhibition” value turn out when `CC/C(=C(/c1ccc(O)cc1)c1ccc(OCCN(C)C)cc1)c1ccccc1` was run?
**A.** The value was -16.3% [at 23.6 µM].

**Q.** For `CCCCCN=C(N)N/N=C/c1c[nH]c2ccc(OC)cc12`, which “activity, negative = inhibition” value is on record?
**A.** The value was 1.49% [at 23.6 µM].

**Q.** Which “activity, negative = inhibition” value does the source give for `Cc1ccc(N=Nc2c(O)ccc3ccccc23)c(C)c1` here?
**A.** Its value is -0.495% [at 23.6 µM].

**Q.** With `CN(C/C=C/c1ccccc1)Cc1cccc2ccccc12` as the compound, how does the “activity, negative = inhibition” value read?
**A.** The value was 0.335% [at 23.6 µM].

**Q.** For `CCC1(C)C(=O)N(Cl)C(=O)N1Cl` (stereo not given), which “activity, negative = inhibition” value is on record?
**A.** Its value is 2.34%.

**Q.** How did the “activity, negative = inhibition” value turn out when `COc1cc(/C=C/C(=O)CC(=O)/C=C/c2ccc(O)c(OC)c2)ccc1O` was run?
**A.** The value was -13%.

**Q.** `Cc1cc(F)ccc1-c1cc(N2CC[C@@H](O)[C@H]2CO)ncc1N(C)C(=O)C(C)(C)c1cc(C(F)(F)F)cc(C(F)(F)F)c1` was tested. Which “activity, negative = inhibition” value did it give?
**A.** Its value is -6.1%.

**Q.** With `O=C1OC(=O)c2cc(-c3ccc4c(c3)C(=O)OC4=O)ccc21` as the compound, how does the “activity, negative = inhibition” value read?
**A.** The value was 2.17%.

**Q.** For `COc1c(Br)cc(Br)c(C)c1Br`, which “activity, negative = inhibition” value is on record?
**A.** The value was -4.88%.

**Q.** Which “activity, negative = inhibition” value does the source give for `O=C(CCCCCCCCc1cccnc1)N1CCC(C=C(c2ccccc2)c2ccccc2)CC1` here?
**A.** The value was -1.46%.

**Q.** With `CN(C[C@@H](CC[N+]12CCC(C3CCCCC3)(CC1)CC2)c1ccc(Cl)c(Cl)c1)C(=O)c1cc(C(F)(F)F)cc(C(F)(F)F)c1` as the compound, how does the “activity, negative = inhibition” value read?
**A.** Its value is -3.36%.

**Q.** With `CC1=CC[C@@H](C(C)(C)O)CC1` as the compound, how does the “activity, negative = inhibition” value read?
**A.** The value was -99%.

**Q.** How did the “activity, negative = inhibition” value turn out when `c1ccc2occc2c1` was run?
**A.** The value was 1.17%.

**Q.** For `CCOc1nc(F)cc2nc(S(=O)(=O)Nc3c(Cl)cccc3C(=O)OC)nn12`, which “activity, negative = inhibition” value is on record?
**A.** The value was -9.97%.

**Q.** For `CCOC=C(C(=O)OCC)C(=O)OCC`, which “activity, negative = inhibition” value is on record?
**A.** Its value is 0.107%.

**Q.** `O=C(Cl)c1ccc(Cl)cc1Cl` was tested. Which “activity, negative = inhibition” value did it give?
**A.** Its value is -9%.

**Q.** `Oc1ccc(C2(c3ccc(O)c(C4CCCCC4)c3)CCCCC2)cc1C1CCCCC1` was tested. Which “activity, negative = inhibition” value did it give?
**A.** The value was -0.365%.

**Q.** Which activity, negative = inhibition does the source give for `C=CC(=O)OCCOC1C2CCC1C1CC=CC12` (stereo not given) here?
**A.** Its activity, negative = inhibition is 0.809% [at 10.5 µM].

**Q.** Which “activity, negative = inhibition” value does the source give for `CSc1nnc(C(C)(C)C)c(=O)[nH]1` here?
**A.** The value was 4.82%.

**Q.** How did the “activity, negative = inhibition” value turn out when `CCNc1nc(NC(C)(C)C)nc(OC)n1` was run?
**A.** Its value is 2.21%.
